In the library only some 1.2% were active in any assay of this set; here they are far more common.
S-ASM inh = Inhibitors of Secretory Acid Sphingomyelinase (S-ASM): qHTS; Sphingomyelin phosphodiesterase (Homo sapiens), P17405; placental ASM, HMU-PC fluorogenic substrate, 60 min; Potency, µM (doses to about 57.5 µM), for inactives: at the highest dose activity change, negative = inhibition, most hits filed as inhibitors; 340,000 compounds, 0.006% hits; AID 504937, 2011; note: potency is the fitted concentration of half-maximal effect
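Human placenta-derived ASM enzyme was preincubated with compound for 10 minutes at room temperature, then given fluorogenic substrate HMU-PC0 (9 uM final) for 60 minutes at 37 °C; a pH 10 stop preceded fluorescence reading at Ex 386/Em 447 nm.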
TSG101-PTAP inh = qHTS Assay for Iinhibitors of HIV-1 Budding by Blocking the Interaction of PTAP/TSG101 | 340,000 tested, under 10 active | Potency, µM (series often up to 115 µM), for the others: at the top dose activity change, negative = inhibition, usual class: inhibitors | Fluorescence polarization, FITC-PTAP peptide / Tsg101 binding; active = well fitted inhibition curve with a large enough effect in the main read-out, with a control signal flat, not every such curve was filed as active; inconclusive = small, poorly fitted or top-dose-only effect, or effect the other way, or a change in a side signal; inactive = no such curve, though single readings can be large or run the other way; note: potency is the fitted concentration of half-maximal effect; % of control where 0% means no effect
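Steps: Tsg101 binding domain dispensed (10 uM final), compounds pinned in DMSO, FITC-labeled PTAP-motif peptide added (50 nM final); after 20 min binding at room temperature, polarization measured.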
BRCA1 expr up = qHTS Assay to Identify Small Molecule Activators of BRCA1 Expression; Potency, µM (highest dose often 46.1 µM), without a hit: top-dose activation, hits mostly activators; 380,000 compounds, 1.1% hits; MCF7-BRCA1-FFLuc reporter, luminescence, 48 h; response scale: scaled: vehicle 0%, 10 µM genistein 100%; AID 624202, 2012; note: potency is the fitted concentration of half-maximal effect; nearly all actives have a fitted effect of over 80% in size
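MCF7-BRCA1-FFLuc, 2000 cells/well; 2 h attach, 37 °C/5% CO2; compound 48 h; luciferase substrate 15 min; luminescence end-point. Norm. to genistein 10 microM max activation and DMSO; concentration-response curves fitted.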
TSHR antag = Antagonists of the Thyroid Stimulating Hormone Receptor: HTS campaign; Thyrotropin receptor (Homo sapiens), P16473; TSHR-expressing cells, TSH-stimulated cAMP HTRF, 2 h; hits give low values; activity change, negative = inhibition, % at 11.5 µM; 330,000 compounds, 0.2% hits; AID 504810, 2011;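 active = activity change below a set negative limit, meaning inhibition stronger than a set level, cut at about -70% in these data; inconclusive = activity change between two set negative limits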; note: % is set by controls: 0 for no effect and ±100 for the full control effect
Target sequence (P16473 whole entry, looked up): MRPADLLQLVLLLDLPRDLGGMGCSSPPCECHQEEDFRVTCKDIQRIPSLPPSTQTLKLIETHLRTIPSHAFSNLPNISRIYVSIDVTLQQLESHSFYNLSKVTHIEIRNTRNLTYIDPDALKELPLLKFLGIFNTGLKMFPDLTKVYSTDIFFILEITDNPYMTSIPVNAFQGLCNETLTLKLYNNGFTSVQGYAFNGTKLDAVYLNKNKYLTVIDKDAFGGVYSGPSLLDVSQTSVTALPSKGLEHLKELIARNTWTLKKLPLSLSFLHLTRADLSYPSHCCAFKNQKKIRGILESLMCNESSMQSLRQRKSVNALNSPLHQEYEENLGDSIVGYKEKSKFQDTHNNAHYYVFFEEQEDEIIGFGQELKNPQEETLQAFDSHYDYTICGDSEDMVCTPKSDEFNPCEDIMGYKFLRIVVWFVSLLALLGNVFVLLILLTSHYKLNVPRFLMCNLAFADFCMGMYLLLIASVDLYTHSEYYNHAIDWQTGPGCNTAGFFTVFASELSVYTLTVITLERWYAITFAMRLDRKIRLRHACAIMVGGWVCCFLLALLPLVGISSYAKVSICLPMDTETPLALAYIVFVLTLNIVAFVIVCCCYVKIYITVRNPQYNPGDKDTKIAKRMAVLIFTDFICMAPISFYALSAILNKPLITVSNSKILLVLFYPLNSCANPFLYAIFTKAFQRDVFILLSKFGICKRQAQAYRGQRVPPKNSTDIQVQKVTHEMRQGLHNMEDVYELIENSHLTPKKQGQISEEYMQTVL
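TSHR-expressing cells, 200/well, pre-treated with compound, then stimulated with EC80 TSH (4nM final) for 2 hours at 37 deg C. cAMP measured by competitive HTRF: anti-cAMP cryptate antibody in lysis buffer plus cAMP-d2, read after 30 minutes at room temperature.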
Anesthetic bind = qHTS Assay for Identification of Novel General Anesthetics; apoferritin/1-aminoanthracene competitive binding, fluorescence; Potency, µM (series often up to 77.5 µM), for the others: at the top dose activity change, negative = displacement, usual class: inhibitors; 350,000 compounds, 0.074% hits; note: potency is the fitted concentration of half-maximal effect; % is set by controls: 0 for no effect and ±100 for the full control effect; nearly all actives have a fitted effect of over 20% in size
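Concentration-response curves derived by four-parameter Hill fitting of normalized fluorescence, where compounds displaced 1-AMA from 10 uM horse apoferritin following a brief 10 min room-temperature incubation; propofol titration acted as positive control.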
An asterisk follows results filed as active; ? = inconclusive; nt = no result shown. Unless noted, calls come from the whole dose curve; as a rule, active = well fitted curve in the direction sought with a large enough effect; inconclusive = small, poorly fitted or top-dose-only effect, or another doubt; inactive = no such curve, though single readings can be large; an effect the other way counts as inactive or inconclusive.

SMILES	S-ASM inh	TSG101-PTAP inh	BRCA1 expr up	TSHR antag	Anesthetic bind
Cc1oc(-c2ccc(Cl)cc2)cc1C(=O)N1CCC1(C)C(=O)O (stereo not given)	nt	nt	8.91µM*	nt	nt
COc1cc(/C=C2\C=Cc3ccccc32)cc(OC)c1OC	nt	nt	-39.4%	nt	nt
Cc1ccc(/C=C/C(=O)NCCCc2ccccc2)cc1	-1.5%	1.1%	-17.6%	-12.6	0.0%
COc1cc(/C=C/c2ccnc3ccccc23)cc(OC)c1OC	nt	nt	-50.0%	nt	nt
COc1cc(C)ccc1OCc1cc(C(=O)N2C[C@H]3CC[C@H]2C3)no1	0.6%	1.2%	16.5%	0.4	0.7%
CCn1nc(C(=O)OCC(=O)Nc2nc(-c3ccc(OC)cc3)cs2)c2ccccc2c1=O	-15.7%	-7.5%	6.31µM*	-24.6	-13.1%
COc1ccc(C(=O)NCC(=O)OCC(=O)c2ccc3c(c2)OCCO3)cc1	-0.4%	0.0%	15.9%	18.8	12.6µM*
O=C(Nc1ccc(Br)cc1)Nc1ccccc1F	-0.4%	-1.6%	?	-24.6	-7.5%
O=S(=O)(Cc1noc(-c2ccc(Cl)cc2)n1)Cc1ccco1	-2.6%	-6.1%	7.94µM*	11.4	-15.7%
CNc1ncc(C(=O)c2ccc(Cl)cc2)s1	-2.4%	-1.9%	4.47µM*	-12.0	?
O=C(NCCc1c[nH]c2ccccc12)c1ccccc1	8.5%	0.1%	12.6µM*	-15.6	-9.1%
Cn1ccs/c1=N\C(=O)Nc1cccc(Cl)c1	2.1%	-7.5%	3.55µM*	3.3	-8.4%
O=C(CO/N=C/c1cccc([N+](=O)[O-])c1)NC1CCCCC1	-2.2%	-0.4%	-21.5%	5.3	?
CC1CCCC(C)N1C(=O)COc1cccc(Oc2ccccc2)c1 (stereo not given)	-2.4%	-0.4%	-3.3%	-13.6	nt
N#Cc1c(F)cccc1N1CCN(Cc2ccc3c(c2)OCO3)CC1	4.7%	-10.7%	-15.6%	-89.8*	-10.3%
Cc1cccnc1NC(=S)NC(=O)c1oc2ccccc2c1C	10.2%	-0.4%	2.82µM*	16.6	-11.2%
O=C(Nc1nc(-c2cccs2)cs1)C1=COCCO1	-1.7%	-1.4%	3.98µM*	-11.0	-6.9%
O=C(Nc1ccc(CN2CCOCC2)cc1)c1ccc(Br)cc1	-2.0%	-3.6%	?	-3.3	-1.7%
COc1cc(/C=N/N=C2/NC(=O)C(CC(=O)O)S2)ccc1OCc1ccc(Cl)cc1 (stereo not given)	-7.2%	-2.4%	3.98µM*	3.7	-3.9%
O=C1c2ccccc2C(=O)N1CCCc1c[nH]c2ccccc12	-1.9%	-0.4%	24.0%	16.5	?
CC(NC(=O)c1cc(COc2c(F)cccc2F)on1)c1cnn(-c2ccccc2)c1 (stereo not given)	0.3%	-5.1%	7.08µM*	-19.1	-4.0%
CN1CCc2cc(O)c(O)cc2C1Cc1ccc(O)c(O)c1 (stereo not given)	nt	nt	nt	nt	4.5%
Cc1nn(-c2ccc(N3CCCC3)nn2)c(C)c1CCC(=O)Nc1ccc(F)c(Cl)c1	nt	nt	nt	nt	-3.7%
Cc1ccc(S(=O)(=O)N2CCN(c3nc(-n4ccnn4)nc4ccccc34)CC2)cc1	nt	nt	-10.2%	nt	nt
O=C(COc1ccc(Br)cc1Cl)NC(=O)NC1CCCC1	-2.5%	-7.1%	?	-9.0	nt
SMILES	S-ASM inh	TSG101-PTAP inh	BRCA1 expr up	TSHR antag	Anesthetic bind
Cc1ccc(C)c(N2CCN(C(=O)CCS(=O)(=O)c3ccc4c(c3)CCN4C(=O)C3CC3)CC2)c1	-2.4%	-2.4%	-5.7%	-81.6*	-4.5%
Cc1ccc(NC(=O)CCc2c(C)nn(-c3ccc(N4CCCCC4)nn3)c2C)cc1	1.1%	-4.4%	3.98µM*	0.5	-19.6%
O=C(Nc1ccc(Cl)cc1)C1C2CCCCC21 (stereo not given)	-0.1%	1.5%	2.24µM*	16.4	-5.8%
CC1(C(=O)Nc2cccc(C(F)(F)F)c2)Cc2ccccc2C(=O)O1 (stereo not given)	nt	nt	nt	nt	15.8µM*
Nc1[nH]c(=O)nc2nnsc12	nt	nt	0.6%	nt	nt
COc1ccc(NC(=O)NCCC2=CCCCC2)cc1	1.0%	-5.8%	?	3.4	-7.5%
CC(C)n1c(/C=C/c2ccccc2)nc2ccccc21	253.2%	-3.5%	2.24µM*	-4.7	-1.3%
CCOC(=O)C1(Cc2cccc(OC)c2)CCCN(C(=O)CCN2CCCO2)C1 (stereo not given)	-0.1%	-3.2%	3.98µM*	36.7	-16.3%
Cc1ccc(CNC(=O)c2cc(COc3c(F)cccc3F)on2)s1	-1.2%	-1.5%	0.0%	-37.8	12.6µM*
Cc1ccc(C(=O)Nc2nc3ccccc3s2)s1	4.5%	-3.6%	-4.4%	-22.0	-21.3%
O=C(Nc1nccs1)c1ccc(-c2ccc([N+](=O)[O-])cc2)o1	-2.4%	8.7%	3.16µM*	-4.3	-3.5%
CC(C)(C)n1ncc2c(=O)n(CC(=O)c3ccc(Cl)cc3)cnc21	-1.9%	-0.7%	2.24µM*	-8.6	?
COc1ccc2c(c1)CCc1c(C(=O)N3CCOCC3)noc1-2	-0.3%	-7.7%	2.82µM*	-12.9	-4.3%
CC(C)c1ccc(NC(=O)CSc2nnc(-c3ccccc3)n2C)cc1	nt	nt	17.1%	nt	nt
O=C(c1cc2cc3ccc(Cl)cc3nc2o1)N1CCCCCC1	-0.3%	-2.5%	2.24µM*	-15.4	-6.9%
CC(=O)c1sc(NC(=O)C=C(C)C)nc1C	1.7%	-6.3%	50.1%	5.8	2.1%
Cc1ccc(Nc2nc(CSc3nnnn3C)cs2)cc1	-6.1%	-3.9%	3.16µM*	-2.3	-10.8%
CC(C)(C)n1ncc2c(=O)n(CC(=O)Nc3ccc(Cl)cc3)cnc21	-7.6%	-0.4%	-17.1%	5.4	-22.9%
CCCCC(=O)N1C/C=C\C(c2ccc(OC)cc2)N(Cc2ccc(F)cc2)C(=O)C1Cc1ccccc1 (stereo not given)	nt	nt	nt	nt	8.1%
COc1ccc(-c2cc(C(=O)Nc3cccc(Cl)c3)no2)cc1	3.4%	-4.5%	3.16µM*	-7.7	2.7%
S=C(N/N=C/c1ccc(Br)cc1)N1CCCCC1	-2.1%	-3.7%	8.91µM*	-8.9	-8.6%
Cc1cccc(-n2c(C)cc(/C=N\NC(=O)c3ccco3)c2C)c1	5.1%	1.6%	8.91µM*	-2.0	-16.9%
O=C(CSc1ncnc2nc[nH]c12)c1ccccc1	4.2%	-0.8%	73.3%	13.2	?
COc1cccc(CNCc2ccc(OC)cc2OC)c1	-1.6%	-3.5%	-28.3%	16.6	-10.3%
COc1ccc(O)c(/C=N/N2CCCCC2)c1	-0.2%	-10.2%	10µM*	13.3	-16.7%
COc1ccc(CNc2nc(Cl)nc3nc[nH]c23)cc1	nt	nt	-2.1%	nt	nt
O=C(Nc1ccc(CN2CCOCC2)cc1)c1ccc(Cl)cc1	3.5%	-2.6%	12.6µM*	-0.7	-6.7%
CC(C)CCNC(=O)Nc1ccc2c(c1)N(C)C(=O)CS2	5.3%	-3.9%	2.8%	nt	?

Bioassay records (PubChem BioAssay)
